Hits are enriched below; roughly 19% of the tested compounds scored in any of these assays.
TDP1 cell noCPT: qHTS for Inhibitors of human tyrosyl-DNA phosphodiesterase 1 (TDP1): qHTS in cells in absence of CPT. Potency, µM (highest dose often 46.2 µM), most hits filed as inhibitors. AID 686978, 2013. DT40 Tdp1-/- hTDP1 cells, no CPT, ATP luminescence, 48 h. actives 15% (n = 420,000); also: nearly all actives have a fitted effect of over 55% in size
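No-CPT arm: Tdp1-/-;hTDP1 DT40 cells (400/well) plus compounds, incubated ≥48 hr at 37 °C. Readout CellTiter-Glo luminescence.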
HT1080NT lethal: kills 2HG-producing HT-1080-NT fibrosarcoma cells; AID 686970; Potency, µM (titrated, usually from 46.1 µM), hits mostly cytotoxic; actives 1.6% (n = 360,000); HT-1080-NT fibrosarcoma viability, CellTiter-Glo ATP luminescence, 48 h;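 also: NT is the 2HG producing partner of a matched IDH1 knockdown line; nearly all actives have a fitted effect of over 55% in size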
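Compounds were tested in concentration-response format on HT-1080-NT cells for 48 hours at 37 degrees C. Cell viability came from CellTiter-Glo luminescence; curves were classified by r2, response magnitude and activity.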
DT40 TDP1 CPT: growth inhibition of DT40 Tdp1-/-;hTDP1 cells with camptothecin (screen for TDP1 inhibitors) | actives 12% (n = 420,000) | chicken DT40 Tdp1-/-;hTDP1 cells + 20 nM CPT, ATP luminescence, 48 h | AID 686979 | Potency, µM (titrated, usually from 46.2 µM), hits mostly inhibitors; also: nearly all actives have a fitted effect of over 55% in size
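Chicken DT40 Tdp1-/- cells complemented with human TDP1, 400 cells/well, exposed to compounds plus 20 nM camptothecin for at least 48 h at 37 C; viability read as ATP content by CellTiter-Glo luminescence.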
KB-V1 cytotox: KB-V1 MDR subline cytotoxicity; KB-V1 MDR cells viability, CellTiter-Glo, 72 h; Potency, µM (highest dose often 46.1 µM), most hits filed as cytotoxic; actives 3.4% (n = 400,000); AID 1347076; also: nearly all actives have a fitted effect of over 60% in size
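Compound-treated KB-V1 multidrug-resistant cells, 72 h, 37 degrees C; viability by CellTiter-Glo. Fitted qHTS curves give the values.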
HT1080 IDH1KD tx: toxicity to HT-1080 IDH1 knockdown cells (counter line); HT-1080 IDH1 knockdown viability, ATP luminescence, 48 h; Potency, µM (top dose mostly 46.1 µM), hits mostly cytotoxic; actives 2% (n = 360,000); AID 686971
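CellTiter-Glo luminescence after 48 h compound exposure at 37 degrees C of IDH1-knockdown HT-1080 cells in 5% FBS RPMI. %Activity scaled between DMSO wells and cell-free media wells, with curves fitted and assigned curve classes.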
KB-3-1 cytotox: kills parental KB-3-1 adenocarcinoma cells; actives 1.4% (n = 400,000); Potency, µM (top dose mostly 46.1 µM), most hits filed as cytotoxic; KB-3-1 viability, CellTiter-Glo ATP luminescence, 72 h; AID 1347075; also: nearly all actives have a fitted effect of over 60% in size
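Parental KB-3-1 viability, qHTS format: 72 h compound exposure, 37 °C; CellTiter-Glo; media-only wells and DMSO plates as controls; concentration-effect fits on corrected data.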
Each line names hits and unclear results; the compound was inactive in the other large screens. Calls follow the shape of the dose curve; as a rule, active = well fitted curve in the direction sought with a large enough effect; inconclusive = small, poorly fitted or top-dose-only effect, or another doubt; inactive = no such curve, though single readings can be large; an effect the other way counts as inactive or inconclusive.

COCCCNC(=O)c1c(NC(=O)c2cc(=O)c3ccccc3o2)sc2c1CCCC2	TDP1 cell noCPT 5.17µM (no result: HT1080NT lethal, HT1080 IDH1KD tx)
COc1ccccc1C(=O)NCCC(=O)N1CC(C)OC(C)C1 (centres undefined)	none
CCOC(=O)c1sc2nc(-c3ccccc3)ccc2c1N	none
COc1ccc(S(=O)(=O)NCC(c2cccnc2)N2CCN(c3ccccc3)CC2)cc1C (centres undefined)	TDP1 cell noCPT inconclusive, DT40 TDP1 CPT inconclusive
COc1ccc(-c2csc(NC(C)c3nc4cc(Cl)c(N5CCCCC5)cc4n3CCOCCO)n2)cc1 (centres undefined)	TDP1 cell noCPT inconclusive, HT1080NT lethal inconclusive, DT40 TDP1 CPT 13µM, KB-V1 cytotox inconclusive, HT1080 IDH1KD tx inconclusive, KB-3-1 cytotox inconclusive
CCOC(=O)c1cnc2c(-c3cccc(Br)c3)cnn2c1C	HT1080NT lethal inconclusive
COc1ccc(-c2csc(NC(C)c3nc4cc(Cl)c(Cl)cc4n3CCOCCO)n2)cc1 (centres undefined)	TDP1 cell noCPT 18µM, DT40 TDP1 CPT inconclusive
COc1cc(NC(=O)c2ccnc(N)c2)cc(C(=O)Nc2cccc(C(F)(F)F)c2)c1	TDP1 cell noCPT 20.6µM, HT1080NT lethal inconclusive, DT40 TDP1 CPT 23.1µM, KB-V1 cytotox inconclusive
CCc1nc2ccc(C(=O)Nc3cccc(NS(C)(=O)=O)c3)cn2c1N(C)Cc1nccn1C	HT1080NT lethal inconclusive
CC(C)c1ccc(NC(=O)CN2C(=O)NC3(CCCCCCC3)C2=O)cc1	TDP1 cell noCPT 21µM, DT40 TDP1 CPT 21µM, HT1080 IDH1KD tx inconclusive
COc1cccc(/C(O)=C2\C(=O)C(=O)N(c3ccccn3)C2c2cccc(OC)c2OC)c1 (centres undefined)	KB-V1 cytotox 23.1µM
CCCCn1c(N)c(N(CCC(C)C)C(=O)c2c(CC)noc2C)c(=O)[nH]c1=O	none
CCN(CC)S(=O)(=O)c1cccc(-c2nnc(SCCCC(=O)c3ccc(F)cc3)o2)c1	TDP1 cell noCPT inconclusive, DT40 TDP1 CPT inconclusive, KB-V1 cytotox 16µM
O=C1CCc2cc(S(=O)(=O)Nc3ccc4c(c3)CCC4)ccc2N1	none (no result: TDP1 cell noCPT, HT1080NT lethal, DT40 TDP1 CPT, HT1080 IDH1KD tx)
COc1ccc(/C=C(\C#N)c2nc3ccccc3c(=O)[nH]2)cc1OC	TDP1 cell noCPT 18.4µM, DT40 TDP1 CPT inconclusive (no result: HT1080NT lethal, HT1080 IDH1KD tx)
O=C(CSc1ncn[nH]1)N1c2ccccc2Sc2ccccc21	none
CCCCCNS(=O)(=O)c1ccc(N2CCCCS2(=O)=O)cc1	TDP1 cell noCPT 18.4µM, DT40 TDP1 CPT 16.4µM, KB-V1 cytotox inconclusive, KB-3-1 cytotox inconclusive (no result: HT1080NT lethal, HT1080 IDH1KD tx)
CC(C)(C)C(=O)N1CCN(c2ccc([N+](=O)[O-])cc2Cl)CC1	TDP1 cell noCPT inconclusive, DT40 TDP1 CPT inconclusive, KB-V1 cytotox inconclusive
CNc1cc(F)nc(F)n1	TDP1 cell noCPT 16µM, DT40 TDP1 CPT 18µM
COC(=O)C1=C(C)N(Cc2ccccc2)C(=NCc2cccc(Cl)c2)N[C@H]1c1ccccc1	TDP1 cell noCPT 21µM, DT40 TDP1 CPT 12µM
COc1ccccc1-c1nc(SCC(=O)NCc2ccccc2)c2c(=O)n(C)c(=O)n(C)c2n1	none (no result: HT1080NT lethal, HT1080 IDH1KD tx)
CCOC(=O)c1ccc(CN2C(=O)c3ccccc3S2(=O)=O)cc1	none
CCCC(=O)N1CCC1(C)C(=O)NS(=O)(=O)c1ccccc1 (centres undefined)	HT1080NT lethal inconclusive
O=C(Cn1nc(Br)nc1Br)c1ccccc1	none
CCc1cccc(C)c1NC(=O)CNCc1ccccc1	none
CC(C)(C)N(Cc1ccccc1)C(=O)COC(=O)c1ccc(N2CCCC2=O)cc1	TDP1 cell noCPT 16µM, DT40 TDP1 CPT inconclusive

Compound activity (PubChem BioAssay)
